Test results published in PubChem BioAssay AID1159580 (chemical genetic matrix, 2015).
Out of some 5,500 compounds screened, about 2,000 (36%) were called active. About 18% were inconclusive and are not listed. Some of the results follow. Unmarked numbers belong to inactive results. Rule as the data show it: active = normalized growth mostly below about 0.91 (no sharp cut-off); inconclusive = no clear call, values can overlap the other calls; inactive = mostly above about 0.92.

Assay: chemical genetic growth profiling, strain panel (AID 1159580);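 also: tested at 20 µM; growth read once vehicle control cultures reached saturation at 30 °C; 1 = growth at the plate median or of vehicle wells; lower values mean less growth of the strain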
Conditions: S. cerevisiae deletion strains, growth OD
[1] = locus YAL040C, strain CLN3, hits give low values
[2] = locus YCL061C, strain MRC1 (second series), hits give low values
[3] = locus YER002W, strain NOP16, hits give low values
[4] = locus YGR078C, strain PAC10, hits give low values
[5] = locus YNL153C, strain GIM3, hits give low values
[6] = locus YNL175C, strain NOP13, hits give low values
[7] = locus YNL197C, strain WHI3, hits give low values
[8] = locus YNL224C, strain SQS1, hits give low values
[9] = locus YNL322C, strain KRE1, hits give low values
[10] = locus YOR083W, strain WHI5 (second series), hits give low values

Row | SMILES | normalized growth [1] | normalized growth [2] | normalized growth [3] | normalized growth [4] | normalized growth (locus YMR307W, strain GAS1, hits give low values) | normalized growth (locus YNL128W, strain TEP1, hits give low values) | normalized growth [5] | normalized growth [6] | normalized growth [7] | normalized growth [8] | normalized growth [9] | normalized growth [10] | normalized growth (locus YPL241C, strain CIN2, hits give low values) | normalized growth (locus YDR150W, strain NUM1, hits give low values) | normalized growth (locus YMR263W, strain SAP30, hits give low values)
1 | Clc1cccc(N2CCNCC2)c1 | 0.974 | 0.983 | 0.981 | 0.996 | 0.991 | 0.981 | 0.985 | 0.97 | 0.979 | 0.984 | 0.996 | 0.962 | 0.982 | – | –
2 | OC(CN1CCN(c2cccc(Cl)c2)CC1)C(c1ccccc1)c1ccccc1 (stereo not given) | 0.979 | 0.986 | 1.19 [resistant] (active) | 1.01 | – | – | 0.992 | 1.09 | 0.992 | 1.01 | 0.97 | 1.17 [resistant] (active) | – | 0.985 | 0.997
